Assay outcomes from PubChem BioAssay.
The sample as a whole holds a higher share of hits than the screen did.
Cruzain inh Det = blocks cruzain activity in presence of Triton detergent; purified cruzain, Z-FR-AMC fluorescence, 0.01% Triton; Potency, µM, for inactives: max response, negative = inhibition, most hits filed as inhibitors; 200,000 tested, 0.43% active; AID 1478;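 also: plate controls were neutral wells for no effect and buffer without enzyme for full effect; nearly all actives have a fitted effect of over 40% in size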
Target sequence (P25779 123-467 limits assumed): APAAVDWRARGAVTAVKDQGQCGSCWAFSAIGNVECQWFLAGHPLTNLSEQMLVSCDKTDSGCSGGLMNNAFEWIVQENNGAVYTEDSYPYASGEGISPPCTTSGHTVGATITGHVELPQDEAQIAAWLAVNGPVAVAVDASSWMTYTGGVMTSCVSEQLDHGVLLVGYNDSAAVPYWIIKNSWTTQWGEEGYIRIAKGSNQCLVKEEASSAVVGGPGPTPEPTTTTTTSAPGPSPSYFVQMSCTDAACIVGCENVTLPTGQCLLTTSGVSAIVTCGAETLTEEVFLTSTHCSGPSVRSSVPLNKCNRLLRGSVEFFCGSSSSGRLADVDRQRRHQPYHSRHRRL
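Purified cruzain (1.5 nM final) was preincubated with compounds for 15 min at room temperature in 100 mM sodium acetate pH 5.5, 5 mM DTT, 0.01% Triton X-100. Reaction started with 2 uM Z-FR-AMC; AMC fluorescence change over 60 s gave activity.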
Cruzain noTriton = blocks cruzain activity in detergent-free assay; purified cruzain, Z-FR-AMC fluorescence, no detergent; Potency, µM, for inactives: max response, negative = inhibition, actives largely listed as inhibitors; 200,000 tested, 2.3% active; AID 1476;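 also: plate controls were enzyme without inhibitor for no effect and buffer without enzyme for full effect; nearly all actives have a fitted effect of over 40% in size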
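Detergent-free condition (0.00005% Triton X-100) in acetate buffer pH 5.5 with DTT. 1.5 nM enzyme and compound were pre-mixed 15 min, then 2 uM Z-FR-AMC substrate added; reaction progress from fluorescence change between first and third reads (60 s).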
NS1 function inh = influenza NS1 inhibition; Potency, µM (highest dose often 46.1 µM), without a hit: at the top dose activity, positive = more growth; 270,000 tested, 0.4% active; AID 2326; calls by dose curve; also: actives are rising curves; nearly all actives have a fitted effect of over 50% in size
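A cell-based growth assay was used: compounds that relieve NS1-induced slow growth of budding yeast raise OD600. Assay medium was yeast nitrogen base with ammonium sulphate and -URA supplement, pH 6.0, with 2% galactose.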
Numbers without * were called inactive; u = inconclusive; x = not tested or not shown. Unless noted, calls follow the shape of the dose curve; as a rule, active = well fitted curve in the direction sought with a large enough effect; inconclusive = small, poorly fitted or top-dose-only effect, or another doubt; inactive = no such curve, though single readings can be large; an effect the other way counts as inactive or inconclusive. Potency is read from the fitted curve at half-maximal effect.

SMILES	Cruzain inh Det	Cruzain noTriton	NS1 function inh
Cc1ccc(NC(=O)CSc2nnnn2-c2ccc3c(c2)OCO3)cc1C	4%	25µM*	-2%
O=C1OCCC1Sc1nnc(-c2ccc(Cl)cc2)n1Cc1ccccc1 (stereo not given)	0%	3%	1%
COc1ccc(N2CCN(c3oc(-c4ccccc4C)nc3S(=O)(=O)c3ccccc3)CC2)cc1	-4%	13µM*	x
Cc1cccc(NC(=O)CSc2nc(C)c(CC(=O)c3ccc(Br)cc3)c(C)c2C#N)c1C	3%	13µM*	6%
CCCCCn1c(=O)c(Cc2ccccc2)c(O)c2ccccc21	-11%	-5%	2%
COc1cccc2c1Oc1ncccc1N(c1ccc(C(=O)NCc3ccccc3Cl)s1)C2	-25%	25µM*	x
O=C(Nc1ccncc1)C1CCN(S(=O)(=O)c2cccs2)CC1	x	x	0%
Cc1cc(Nc2cc(F)ccc2C)n2nc(C)nc2n1	9%	0%	7%
Cc1ccc(OCc2cc(C(=O)NCc3cnn(-c4cccc(F)c4)c3)no2)cn1	x	x	-23%
COc1ccc(Cc2c(O)nc(SCC(=O)N3CCOCC3)[nH]c2=O)cc1	x	x	1%
O=C(/C=C\c1ccc2c(c1)OCO2)Nc1nnc(SCC(=O)OCc2ccccc2)s1	0%	5µM*	24%
CCc1[nH]nc2c1C(c1ccncc1)C(C#N)=C(N)O2 (stereo not given)	3%	-4%	-2%
COc1ccc(-c2cnnn2-c2ccc(N)cc2)cc1OC	1%	-5%	8%
CC(C)[C@H](NC(=O)c1ccccc1Cl)C(=O)OCc1cc(=O)n2cc(Br)ccc2n1	x	x	-13%
NC(=S)N=Nc1c(O)[nH]c2cc(F)c(F)cc12	14µM*	10µM*	10%
CC(C)=CCOc1ccc(/C=C/C(=O)c2ccc(OCC=C(C)C)cc2OCC(=O)O)cc1	20µM*	u	x
CCOC(=O)c1ccc(N2CCN(c3cc(C)ccc3C)CC2)c(NC(=O)Nc2ccccc2)c1	0%	7.9µM*	x
CN1CCN(c2nc(-c3ccccc3)c3cc(Cl)ccc3n2)CC1	-3%	17%	-9%
CCc1ccc(OCC(=O)NNC(=S)NC(=O)C2CC2)c(Br)c1	x	x	-109%
Cc1ccc(-c2csc(NC(=S)NC(=O)c3cc4ccccc4o3)n2)cc1	0%	6.3µM*	26%
C=CCC(O)(C(=O)OC)c1ccccc1 (stereo not given)	1%	-1%	x
c1ccc(CCc2ccncc2)cc1	x	x	5%
CN(Cc1ccccc1)c1ccc(-c2nc(-c3cccnc3)no2)cc1[N+](=O)[O-]	-14%	25µM*	x
O=C(CSc1nc(C2CC2)nc2ccccc12)N1c2ccccc2Sc2ccc(C(F)(F)F)cc21	2%	4µM*	24%
COc1cccc2sc(NC(=O)CS(=O)(=O)c3ccc(C)cc3)nc12	-2%	u	x
SMILES	Cruzain inh Det	Cruzain noTriton	NS1 function inh
Cc1nn(-c2nc3ccccc3s2)c(N)c1Sc1ccc(F)cc1	7%	13µM*	-3%
CN1CCN(C(=O)c2ccc3c(c2)N(Cc2ccc(F)cc2)C(=O)c2ccccc2S3(=O)=O)CC1	-1%	-2%	x
CCn1c(SCC(=O)Nc2cc(OC)ccc2OC)nnc1C1CCCCC1	0%	-1%	-11%
COc1ccc(S(=O)(=O)c2c(Nc3ccc(F)cc3)sc(C(=O)c3ccc(C)cc3C)c2N)cc1	-1%	5µM*	x
CSc1ccc(C(=S)N2CCN(C(c3ccccc3)c3ccccc3)CC2)cc1	-2%	4µM*	19%
O=S(=O)(O)c1cc(N=C=S)ccc1/C=C/c1ccc(N=C=S)cc1S(=O)(=O)O	-4%	-17%	x
O=C(CCC1CCCCC1)Nc1nnc(C(F)(F)F)s1	x	x	-2%
Cc1ccc(N2C(=O)C3CCC(C)(C2=O)C3(C)C)cc1 (stereo not given)	x	x	0%
COC(=O)Cc1nnc(NC(=O)c2ccccc2)s1	-2%	-8%	-5%
CCOC(=O)C1CCCN(/C=C2\SC(=S)N(CC)C2=O)C1 (stereo not given)	x	x	-5%
Cn1cccc1CC(=O)N/N=C\c1cccs1	1%	-1%	27%
CSc1nc(N(C)CCO)c2sc3nc(-c4ccco4)c4c(c3c2n1)CCC4	8.9µM*	-25%	u
O=C(/C=C/c1ccccc1Cl)NC(=S)Nc1ccccc1C(=O)NC1CCCCC1	1%	4µM*	-1%
Cc1sc(NC(=O)c2ccc(OCC(C)C)cc2)c(C(N)=O)c1-c1ccc(Cl)cc1Cl	u	10µM*	10%
O=C(C#Cc1cccc([N+](=O)[O-])c1)c1ccccc1	8.9µM*	-21%	-187%
Cc1c(NC(=O)Nc2ccc(Cl)c(Cl)c2)sc2nc3n(c(=O)c12)CCC(C)CC3 (stereo not given)	-1%	-10%	x
CSc1nc(N2CCN(CCO)CC2)c2sc3nc(-c4ccco4)c4c(c3c2n1)CCC4	-16%	-1%	6%
Cc1nc(-c2ccc(Cl)cc2)sc1C1(C)CC(c2cccnc2)=NO1 (stereo not given)	x	x	-21%
O=C(NN1CCOCC1)c1cc(-c2cccs2)nc2ccccc12	-9%	10%	1%
Cc1ccc(NS(=O)(=O)c2cccc(C(=O)O)c2)c(C)c1	2%	1%	6%
Cn1c(C(=O)NCc2ccc3c(c2)OCO3)cc2sccc21	-3%	-13%	-2%
Nc1c(C(=O)c2ccc(F)cc2)sc(Nc2ccccc2F)c1S(=O)(=O)c1ccc(Br)cc1	-1%	-27%	x
CCCCCC(=O)Nc1nc(C)c(-c2csc(Nc3ccc(Cl)cc3)n2)s1	-6%	13µM*	28%
O=C(NCC1CCCO1)c1nn2c(C(F)(F)F)cc(-c3cc(Br)cs3)nc2c1Br (stereo not given)	x	x	2%
CCCn1c(SCC(=O)NC2CC2)nnc1-c1ccccn1	x	x	5%
SMILES	Cruzain inh Det	Cruzain noTriton	NS1 function inh
O=C(Nc1ccccc1)Nc1ccc(-n2ccc(C(F)(F)F)n2)cc1	x	x	0%
CCc1ccc(NC(=O)CNC(=O)c2nn(-c3ccc(OC)cc3)c(=O)c3ccccc23)cc1	x	x	2%
O=C(c1ccc(Cl)c(S(=O)(=O)N2CCCC2)c1)N1CCN(c2ccccc2F)CC1	x	x	2%
O=C(CCSCc1cccc(Cl)c1)N1CCN(c2ccc(Cl)cc2)CC1	0%	5%	x
Cc1c(/C=C(\C#N)C(=O)Nc2cccc(Cl)c2)c2ccccc2n1Cc1ccccc1	-4%	4µM*	x
CC(C)CCNC(=O)[C@H](CC(C)C)NC(=O)[C@H]1O[C@@H]1C(=O)O	0.1µM*	0.1µM*	2%
CCN(CC)S(=O)(=O)c1cccc(NC(=O)CCNC(=O)c2ccccc2Cl)c1	x	x	-1%
O=C(CN1C(=O)S/C(=C\c2cccc(Cl)c2)C1=O)NCCCn1ccnc1	x	x	-1%
O=C1CC(c2ccco2)CC(O)=C1C=NCC1NCCc2ccccc21 (stereo not given)	-1%	-14%	-1%
CCCCc1cc(=O)oc2cc(C)cc(OCC(=O)N3CCC(C(=O)O)(c4ccccc4)CC3)c12	x	x	22%
O=C(c1ccccc1[N+](=O)[O-])N1CCN(Cc2ccc3c(c2)OCO3)CC1	0%	-8%	0%
